From ChEMBL document CHEMBL3988442, “University of Dundee, Small-Polar-MMV Screening Library” (2021)
The campaign covered roughly 48,000 compounds. About 13,000 (27%) showed an effect of 50% or more. This is one part of the list.

Each molecule was assayed on Wolbachia pipientis (assay: Anti-Wolbachia Cell-Based Screen). Conditions: 5 µM.
Assay type: functional
Design: scale not given: in the data most compounds retested in dose-response had high values

| SMILES | Percent Effect |
| --- | --- |
| Cc1nc(-c2cccc(C(=O)O)c2)c[nH]1 | 12.51% |
| Clc1ccccc1CCN1CCN(c2ccc3nncn3n2)CC1 | 114.3% |
| CCNC(=O)[C@@H]1C[C@@H](N)CN1C(=O)Cc1cc(C)ccc1C | -80.39% |
| CC(C)c1cc(N2CCN(c3ccc(O)cc3)CC2)n2nccc2n1 | -10.08% |
| COCCCNc1ncc(-c2cccc(F)c2)c(-c2nccn2C)n1 | 116.3% |
| O=C(O)C(F)(F)F.O=C(O)c1c(-c2cncnc2)ncc2c1CCN(CC1CCOC1)C2 (stereo unspecified) | 114.1% |
| CC(C)NC(=O)CCN1CCC(C(=O)c2cc(F)ccc2F)CC1 | -38.81% |
| CN(C)c1cc(N2CCN(c3ccccn3)CC2)ncn1 | 109.8% |
| COCCN(C)C[C@@H]1CN(C(=O)c2cccc(C(F)(F)F)c2)C[C@@H]1CO | -9.662% |
| Cc1csc2ncc(-c3ccnc(N4CCC[C@H](C(N)=O)C4)n3)c(=O)n12 | 107.6% |
| CN(C)c1ncccc1NC(=O)COCC1CC1 | 7.684% |
| CCc1nc2ccccc2c(=O)n1CC1(O)CCN(S(C)(=O)=O)CC1.Cl | -5.087% |
| N#Cc1ccc(Nc2nc3c(s2)C(=O)CN(CC2CC2)C3)cc1 | 122.3% |
| CCS(=O)(=O)N1CCC2(CN(C(=O)c3cscn3)C2)C1 | 7.529% |
| CC(c1ccc(F)cc1)n1ccnc1-c1cc2n(n1)CCCNC2 (stereo unspecified) | -9.513% |
| CCN(C)Cc1n[nH]c(=O)n1-c1cc(F)ccc1C | 106.9% |
| CN1C(=O)CO[C@H](c2ccc(NC(=O)c3cccc(F)c3)cc2)[C@H]1CO | 11.75% |
| CC(NC(=O)NCC1(c2ccc(F)cc2)CCC1)c1nncn1C (stereo unspecified) | -3.695% |
| CC(C)CNC(=O)CNC(=O)NCC(O)c1ccc2ccccc2c1 (stereo unspecified) | 1.707% |
| CCc1nccn1C1CCCN(C(=O)c2ccc(C(N)=O)cn2)C1 (stereo unspecified) | 6.395% |
| Cn1c(N)nnc1SC1CCCN(c2ccccc2)C1=O (stereo unspecified) | -9.447% |
| COCC1CN(C(=O)COc2ccccc2C)Cc2ncn(C)c21.O=C(O)C(F)(F)F (stereo unspecified) | -9.212% |

| SMILES | Percent Effect |
| --- | --- |
| CS(=O)(=O)NCCC1CCCN(Cc2ccccc2F)C1 (stereo unspecified) | -31.18% |
| CS(=O)(=O)N1CCCN(CCCSCc2ccccc2)CC1 | 0.2965% |
| Cc1cc(C(=O)N2C[C@H](c3ccccc3)[C@@H](N)C2)c2ccc(F)cc2n1 | 109.4% |
| Cc1ccc(-c2noc(CCC3CCN(C)CC3)n2)nn1 | -9.501% |
| Cc1noc(C2(NC(=O)c3cccnc3O)CCCCC2)n1 | 14.46% |
| Cc1nc(CN(C)C2CCN(Cc3ccc(Cl)s3)C2)no1 (stereo unspecified) | 99.87% |
| CS(=O)(=O)N1C[C@@H]2COC[C@]2(C(=O)NCCc2cccs2)C1 | -42.96% |
| Cl.Cl.OC(CN1CCN(Cc2ccc(F)cc2)CC1)C1CC1 (stereo unspecified) | -6.832% |
| Cl.Fc1ccc(CN2CCC(c3n[nH]c4ncccc34)CC2)cc1F | 3.09% |
| CCc1noc(-c2cccc(C(=O)O)c2)n1 | 137.4% |
| COc1ccc(-c2cnc(N)nc2C2CCCNC2)cc1.Cl (stereo unspecified) | 80.9% |
| Cc1nc[nH]c1-c1nccn1-c1ccc(C(N)=O)c(N2CCCC2)c1 | 8.513% |
| CC(C)OC(=O)N1CCCCC1CCn1cccn1 (stereo unspecified) | 30.12% |
| CN(Cc1cc(-c2ccncc2)no1)Cc1nccn1C | 1.044% |
| CN(C)C(=O)NCc1ncn2c1CN(Cc1ccco1)CCC2.O=C(O)C(F)(F)F | -2.342% |
| CCN(CC)CCC(=O)NCc1cc2n(n1)CCN(C(=O)N(C)C)C2 | -4.405% |
| Cc1ccoc1C(=O)N1C[C@H]2CCC[C@@]2(COCc2ccncc2)C1.O=C(O)C(F)(F)F | 6.221% |
| Cc1ncsc1C(=O)N[C@@H](Cc1ccccc1)C(N)=O | 5.528% |
| Cc1ccc(CC2CCCN(S(C)(=O)=O)C2)nc1 (stereo unspecified) | 114.6% |
| O=C(CNc1cccc2c1CCCC2)Nc1ccccc1Br | 7.656% |
| CCOc1ccc(C(=O)N(CCOC)Cc2c(C)nn(CC)c2C)o1 | -1.11% |
| CC(C)N[C@@H]1CO[C@H](CNC(=O)c2cccs2)[C@H]1O | 0.5301% |

| SMILES | Percent Effect |
| --- | --- |
| CC(CCc1ccccc1)NC(=O)Nc1cnn(CC(N)=O)c1 (stereo unspecified) | -0.3012% |
| CCc1cnc(N2C[C@H]3CN(Cc4csc(C)n4)C(=O)[C@H]3C2)nc1.O=C(O)C(F)(F)F | -9.51% |
| CCNC(=O)N1CCC(Cc2cccc(C(N)=O)c2)C1 (stereo unspecified) | 4.026% |
| COc1ccc(C(=O)N(C)Cc2cccc(C#N)c2)c(OC)c1OC | 5.74% |
| CCC(O)CNc1ccc(-c2nc(CC(C)C)no2)cn1 (stereo unspecified) | -5.208% |
| Cc1cc(CN2CCN(S(=O)(=O)c3c(C)c(Cl)cc(C)c3Cl)CC2)on1 | 85.02% |
| Cc1onc(N)c1S(=O)(=O)N1CCCCC1C (stereo unspecified) | -5.745% |
| CCc1nc(CC)n(CC(=O)NCc2ccccc2C)n1 | 109.4% |
| O=C(CN1C[C@H]2C[C@H](OCc3ccccc3)C[C@H]2C1)N1CCOCC1 | 120.8% |
| Cc1noc(C)c1C(=O)N(C)C(C)c1ccncc1 (stereo unspecified) | -19.42% |
| O=C(Nc1nc(-c2ccccc2)ns1)N1CCN(C(=O)C2CC2)CC1 | -11.4% |
| O=C(NCC1(O)CCCCC1)c1coc(COc2cccc(F)c2)n1 | -6.674% |
| CCc1noc(CN2CCCN(C(N)=O)CC2)n1 | -3.109% |
| Cc1nccn1C1(C(=O)O)CCN(Cc2ccc3occc3c2)CC1 | -3.386% |
| COc1ccc(-n2ncc3c2NC(=O)CSC3C(C)C)cc1 (stereo unspecified) | 81.05% |
| COc1ccc(-c2cc(CC3(NCc4ccc(C)o4)COC3)no2)cc1 | 0% |
| c1ccc(CCCN2CCCC(Nc3cnc4ccccc4n3)C2)cc1 (stereo unspecified) | 45.74% |
| CN(C)c1ccc(NC(=O)c2cccc(N(C)C)c2)nc1 | -10.74% |
| CC(O)CN1CCN(Cc2cccc(C(=O)N(C)C)c2)CC1 (stereo unspecified) | -11.87% |
| CC(=O)N1CCN(C(=O)C(C)Nc2ccc3ncsc3c2)CC1 (stereo unspecified) | -9.61% |
| COc1ccccc1C(=O)NS(=O)(=O)c1cccc(C#N)c1 | 106.4% |
| COCCN1C[C@H]2[C@@H](C1)N(C(=O)c1cccs1)CC[C@H]2OC | -4.854% |

| SMILES | Percent Effect |
| --- | --- |
| CCc1ncncc1C(=O)NCCNc1ncnc2sccc12 | -23.73% |
| CCN(CC)C(=O)[C@@H]1C[C@H](n2cc(-c3ccccn3)nn2)CN1 | -5.115% |
| COC(=O)c1cc(CN2CCN(c3ncccc3C)CC2)ccc1O | 0.3059% |
| Cc1nc(CN(Cc2ccccc2)C2CCS(=O)(=O)C2)oc1C (stereo unspecified) | 1.056% |
| Cc1ccc(N2CCN(Cc3ccccc3)C3(CCNCC3)C2=O)cn1.O=C(O)C(F)(F)F | -1.603% |
| COCCN(CCC#N)S(=O)(=O)c1ccc(F)cc1Cl | -17.33% |
| O=C(c1ncoc1-c1ccco1)N1CCCN(c2ncccn2)CC1 | -13.17% |
| Cc1nn(CC(=O)N2CCN(c3cnccn3)CC2)c(C)c1Cl | 4.895% |
| Cc1nn(C)c(C)c1CCC(=O)N1CC(c2cccnc2)C1 | 23.02% |
| CO[C@H]1C(=O)N(C)C2(CCNCC2)[C@@H]1C(=O)Nc1ccccc1 | 91.16% |
| CCc1cc(N2CCC(NCCc3ccccc3F)CC2)nc(C)n1 | 82.1% |
| CN1CCN(Cc2cn3c(n2)CN(CC2CC2)CC3)CC1 | 0.4207% |
| CO[C@@H]1CC[C@H]2[C@H]1OCCN2S(=O)(=O)c1cn(C)cn1 | -3.329% |
| Cc1csc(N(C)C(=O)C(c2c(F)cccc2Cl)N(C)C)n1 (stereo unspecified) | 1.249% |
| Cc1ccc(NC(=O)CCc2ccco2)cc1N1CCOC1=O | -14.01% |
| O=C(c1cscn1)N1CCC(Cn2cc(-c3ccsc3)nn2)CC1 | 2.039% |
| COc1ccc(CN(C)[C@@H]2COC[C@H]2c2ccc(F)cc2)cc1.O=C(O)CC(O)(CC(=O)O)C(=O)O | 117.4% |
| CC(=O)c1cc(Br)cc(F)c1OCC(=O)NC(C)C | 60.24% |
| COc1cc2c(cc1OC)CN(C(=O)NCC1CCCO1)CC2 (stereo unspecified) | 106.4% |
| COc1cc(N(C)CCC(O)c2ccccc2)ncn1 (stereo unspecified) | 13.13% |
| CCc1ccc(-c2cn(CCSc3ncn[nH]3)nn2)nc1 | 2.471% |
| Cc1cccc(S(=O)(=O)N2C[C@@H]3C[C@@H](c4nc(C)no4)O[C@@H]3C2)c1 | 113.1% |

| SMILES | Percent Effect |
| --- | --- |
| CCS(=O)(=O)c1ccc2oc([C@H]3CCN(Cc4ccccc4)C3)nc2c1 | -9.259% |
| CCn1nc2c(cc1=O)CN(c1nc3ccccc3s1)CC2 | 17.49% |
| CCOc1ccc(CC(CNC(=O)c2ccc(C)s2)C(N)=O)cc1 (stereo unspecified) | -16.33% |
| CC(C)(C)CC(=O)Nc1ncn(CC(=O)NCc2ccccc2)n1 | 0.2654% |
| Cc1cccc(N2CCc3ncc(CNS(C)(=O)=O)n3CC2)n1.O=C(O)C(F)(F)F | 88.7% |
| OC1CCCN(Cc2ccc(F)c3cccnc23)C1 (stereo unspecified) | 11.38% |
| CN(Cc1cscn1)C1CCCN(Cc2noc(C3CC3)n2)C1 (stereo unspecified) | 3.354% |
| Cc1nc2cc(O)nn2c(C)c1CCC(=O)NCCCC(C)C | 90.92% |
| CNC(=O)CCNC(=O)CCc1c(C)nc2cc(O)nn2c1C | 99.53% |
| CS(=O)(=O)c1nccn1Cc1ccncc1 | -5.065% |
| FC(F)(F)CN1CCC(CCNc2ncccn2)CC1 | -5.19% |
| CC(C)N1CCC(Nc2ccn(CCC#N)n2)C1=O (stereo unspecified) | 1.087% |
| O=C(O)C(F)(F)F.O=C(O)C(F)(F)F.c1cc(C2CC2)n2cnc(C3CN(Cc4ccncc4)CCO3)c2c1 (stereo unspecified) | 5.365% |
| Cc1cc(N2CCC(Cc3cnccn3)C2)ncn1 (stereo unspecified) | 100.8% |
| CCOc1ccc(-c2ccnc(COc3ccccc3)n2)cc1C(=O)O | -3.347% |
| COc1cccc(F)c1C(C)NC(=O)NCc1ccnc(C)n1 (stereo unspecified) | 15.11% |
| Cl.NCC1CCCCN1C(=O)Cc1cccc(Br)c1 (stereo unspecified) | -8.019% |
| CN1CCCN(c2nccc(-c3c[nH]c4ccc(Br)cc34)n2)CC1 | 88.95% |
